Assay results published in the supplement of paper PMC10849652.
Of roughly 7,900 targets only a part is listed; those with a hit were picked by preference. About 0.6% of all pairs of compound and target were hits.

Compound: CC(C)(C)Cn1c(N)nc2ccc(-c3[nH]c(C(C)(C)C)nc3-c3ccc(F)cc3)nc21 [ralimetinib]
Assay: log2 fold change, soluble protein after heating vs DMSO (PISA); higher = thermal stabilisation; K562 cells, 10 uM, 30 min; active = over 0.2 and 3.5 SD of the protein, either way, in both replicates (recomputed)
Method in brief: (§1)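 Soluble protein was quantified by TMTpro 16plex LC-MS/MS after channel sums were equalised. It was obtained as the supernatant after 21,000xg for 90 min from pooled aliquots of K562 cells (2×10^6 cells/mL, 10 μM compound, 30 min) heated for 3 min across 48°C-58°C and extracted in PBS with 0.5% NP-40 at 4°C. Thermal stability values are relative to control samples and come from duplicates. They are given as log2 fold changes.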

Sequence of UniProt Q9Y5Y5 (Q9Y5Y5 whole entry, looked up): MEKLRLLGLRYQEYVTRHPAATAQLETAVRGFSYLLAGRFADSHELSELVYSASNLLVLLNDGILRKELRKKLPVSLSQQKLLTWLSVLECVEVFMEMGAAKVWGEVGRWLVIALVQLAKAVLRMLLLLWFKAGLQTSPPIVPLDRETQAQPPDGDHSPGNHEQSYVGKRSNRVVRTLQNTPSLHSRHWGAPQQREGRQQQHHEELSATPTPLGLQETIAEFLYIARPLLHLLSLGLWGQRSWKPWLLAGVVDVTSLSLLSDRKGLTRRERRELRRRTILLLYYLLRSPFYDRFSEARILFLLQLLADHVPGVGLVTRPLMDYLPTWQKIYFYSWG
Sequence of UniProt P15735 (P15735 whole entry, looked up): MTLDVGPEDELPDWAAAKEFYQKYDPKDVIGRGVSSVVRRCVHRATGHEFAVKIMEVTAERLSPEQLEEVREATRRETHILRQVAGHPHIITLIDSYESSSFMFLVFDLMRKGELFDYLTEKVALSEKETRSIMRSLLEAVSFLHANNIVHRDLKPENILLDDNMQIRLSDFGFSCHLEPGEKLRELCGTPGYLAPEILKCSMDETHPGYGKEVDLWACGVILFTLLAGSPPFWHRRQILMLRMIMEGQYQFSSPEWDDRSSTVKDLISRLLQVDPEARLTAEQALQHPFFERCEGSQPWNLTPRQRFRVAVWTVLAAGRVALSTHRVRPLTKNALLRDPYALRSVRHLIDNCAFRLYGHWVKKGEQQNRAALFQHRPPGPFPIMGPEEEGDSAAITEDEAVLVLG
Sequence of UniProt Q5VU43 (Q5VU43 whole entry, looked up): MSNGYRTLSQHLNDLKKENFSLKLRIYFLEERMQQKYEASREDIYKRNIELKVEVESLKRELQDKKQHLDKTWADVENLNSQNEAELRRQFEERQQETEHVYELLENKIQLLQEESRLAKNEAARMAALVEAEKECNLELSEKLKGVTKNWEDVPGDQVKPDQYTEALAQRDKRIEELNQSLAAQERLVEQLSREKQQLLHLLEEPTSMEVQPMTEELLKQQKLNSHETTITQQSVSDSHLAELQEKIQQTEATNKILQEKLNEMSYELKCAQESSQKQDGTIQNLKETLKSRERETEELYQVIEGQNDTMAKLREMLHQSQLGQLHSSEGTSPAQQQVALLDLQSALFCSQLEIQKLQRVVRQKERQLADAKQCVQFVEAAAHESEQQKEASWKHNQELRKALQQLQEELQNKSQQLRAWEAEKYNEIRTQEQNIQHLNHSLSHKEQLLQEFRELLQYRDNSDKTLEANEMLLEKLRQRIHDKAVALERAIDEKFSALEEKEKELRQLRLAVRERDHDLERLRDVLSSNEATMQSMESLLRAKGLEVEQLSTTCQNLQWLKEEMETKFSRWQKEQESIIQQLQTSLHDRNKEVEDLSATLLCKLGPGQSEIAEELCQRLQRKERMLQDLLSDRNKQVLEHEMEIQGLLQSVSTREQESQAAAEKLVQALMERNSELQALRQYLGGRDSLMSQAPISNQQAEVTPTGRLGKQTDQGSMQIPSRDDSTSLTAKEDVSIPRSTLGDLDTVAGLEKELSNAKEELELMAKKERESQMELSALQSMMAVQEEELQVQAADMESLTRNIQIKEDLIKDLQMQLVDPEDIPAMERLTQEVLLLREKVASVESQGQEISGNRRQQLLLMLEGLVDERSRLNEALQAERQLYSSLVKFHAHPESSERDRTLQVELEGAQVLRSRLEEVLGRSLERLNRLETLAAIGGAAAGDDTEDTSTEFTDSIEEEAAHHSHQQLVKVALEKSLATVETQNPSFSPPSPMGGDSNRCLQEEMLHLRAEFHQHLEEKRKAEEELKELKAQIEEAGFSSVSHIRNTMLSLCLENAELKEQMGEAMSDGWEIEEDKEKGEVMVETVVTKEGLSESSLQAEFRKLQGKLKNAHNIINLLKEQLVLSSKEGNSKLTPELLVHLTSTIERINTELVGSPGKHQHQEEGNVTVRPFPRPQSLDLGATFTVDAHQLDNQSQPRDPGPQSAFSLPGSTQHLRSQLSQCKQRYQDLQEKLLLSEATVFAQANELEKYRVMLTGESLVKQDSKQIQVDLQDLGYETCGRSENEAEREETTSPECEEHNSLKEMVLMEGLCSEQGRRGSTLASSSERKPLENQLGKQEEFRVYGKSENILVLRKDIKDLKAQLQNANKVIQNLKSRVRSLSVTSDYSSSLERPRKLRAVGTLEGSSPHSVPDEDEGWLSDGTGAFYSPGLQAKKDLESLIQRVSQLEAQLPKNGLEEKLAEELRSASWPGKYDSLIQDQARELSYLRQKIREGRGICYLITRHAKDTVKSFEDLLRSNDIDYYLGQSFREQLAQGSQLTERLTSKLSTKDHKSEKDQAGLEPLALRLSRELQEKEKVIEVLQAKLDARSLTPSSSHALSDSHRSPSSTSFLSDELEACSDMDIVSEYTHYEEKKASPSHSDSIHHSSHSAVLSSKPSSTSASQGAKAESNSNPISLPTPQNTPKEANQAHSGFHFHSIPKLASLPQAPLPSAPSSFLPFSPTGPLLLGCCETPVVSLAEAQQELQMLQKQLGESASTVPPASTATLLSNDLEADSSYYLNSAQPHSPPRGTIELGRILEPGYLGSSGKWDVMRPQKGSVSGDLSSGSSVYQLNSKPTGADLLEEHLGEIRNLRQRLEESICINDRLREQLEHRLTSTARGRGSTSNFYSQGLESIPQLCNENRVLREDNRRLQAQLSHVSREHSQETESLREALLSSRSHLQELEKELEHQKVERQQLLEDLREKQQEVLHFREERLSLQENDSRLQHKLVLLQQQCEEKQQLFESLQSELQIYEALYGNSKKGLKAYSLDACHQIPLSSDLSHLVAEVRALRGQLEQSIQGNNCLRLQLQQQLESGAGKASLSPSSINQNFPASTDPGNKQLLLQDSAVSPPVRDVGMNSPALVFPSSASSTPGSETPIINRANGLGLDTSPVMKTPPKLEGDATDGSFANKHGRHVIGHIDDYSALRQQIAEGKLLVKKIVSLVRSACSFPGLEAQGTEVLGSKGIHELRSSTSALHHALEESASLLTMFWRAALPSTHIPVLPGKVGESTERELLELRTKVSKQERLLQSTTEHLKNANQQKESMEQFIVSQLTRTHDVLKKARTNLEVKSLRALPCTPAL
Sequence of UniProt Q9Y5K3 (Q9Y5K3 whole entry, looked up): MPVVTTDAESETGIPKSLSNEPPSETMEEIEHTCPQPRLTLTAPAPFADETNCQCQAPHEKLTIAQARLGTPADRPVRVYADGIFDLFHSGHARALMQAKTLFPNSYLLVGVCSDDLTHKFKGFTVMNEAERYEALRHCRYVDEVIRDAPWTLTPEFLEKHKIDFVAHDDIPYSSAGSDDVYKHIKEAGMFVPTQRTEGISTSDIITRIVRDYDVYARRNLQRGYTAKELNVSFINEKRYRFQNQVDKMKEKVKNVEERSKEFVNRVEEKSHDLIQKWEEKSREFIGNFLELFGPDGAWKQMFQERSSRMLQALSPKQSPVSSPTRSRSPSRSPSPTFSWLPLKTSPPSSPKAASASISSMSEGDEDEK
Sequence of UniProt Q9UNM6 (Q9UNM6 whole entry, looked up): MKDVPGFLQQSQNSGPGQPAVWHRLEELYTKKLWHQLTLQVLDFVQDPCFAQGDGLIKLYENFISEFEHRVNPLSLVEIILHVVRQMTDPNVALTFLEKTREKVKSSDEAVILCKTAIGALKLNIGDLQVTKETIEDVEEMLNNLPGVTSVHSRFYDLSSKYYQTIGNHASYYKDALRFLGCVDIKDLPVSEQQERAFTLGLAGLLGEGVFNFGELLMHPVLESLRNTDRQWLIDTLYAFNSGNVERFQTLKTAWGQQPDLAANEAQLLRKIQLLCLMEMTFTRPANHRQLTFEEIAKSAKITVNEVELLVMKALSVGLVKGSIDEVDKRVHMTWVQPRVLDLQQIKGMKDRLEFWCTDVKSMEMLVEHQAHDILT
Sequence of UniProt O95997 (O95997 whole entry, looked up): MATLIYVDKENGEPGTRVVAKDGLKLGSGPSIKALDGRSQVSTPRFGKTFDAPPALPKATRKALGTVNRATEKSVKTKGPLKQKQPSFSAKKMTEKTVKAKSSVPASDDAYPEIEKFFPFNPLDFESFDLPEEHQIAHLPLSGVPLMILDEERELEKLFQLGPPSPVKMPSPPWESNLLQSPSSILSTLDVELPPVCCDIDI
Sequence of UniProt P48426 (P48426 whole entry, looked up): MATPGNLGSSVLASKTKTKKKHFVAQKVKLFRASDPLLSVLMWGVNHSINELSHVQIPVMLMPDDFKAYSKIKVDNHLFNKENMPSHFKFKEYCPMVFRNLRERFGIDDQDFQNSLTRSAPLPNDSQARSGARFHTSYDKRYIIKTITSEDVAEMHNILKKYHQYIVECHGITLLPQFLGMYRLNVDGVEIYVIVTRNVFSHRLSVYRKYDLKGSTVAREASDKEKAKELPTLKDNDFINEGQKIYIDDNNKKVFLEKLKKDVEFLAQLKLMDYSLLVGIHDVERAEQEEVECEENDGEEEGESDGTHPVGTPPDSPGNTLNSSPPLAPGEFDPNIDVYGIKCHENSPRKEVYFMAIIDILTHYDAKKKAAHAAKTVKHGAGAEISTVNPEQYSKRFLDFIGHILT
Sequence of UniProt P13861 (P13861 whole entry, looked up): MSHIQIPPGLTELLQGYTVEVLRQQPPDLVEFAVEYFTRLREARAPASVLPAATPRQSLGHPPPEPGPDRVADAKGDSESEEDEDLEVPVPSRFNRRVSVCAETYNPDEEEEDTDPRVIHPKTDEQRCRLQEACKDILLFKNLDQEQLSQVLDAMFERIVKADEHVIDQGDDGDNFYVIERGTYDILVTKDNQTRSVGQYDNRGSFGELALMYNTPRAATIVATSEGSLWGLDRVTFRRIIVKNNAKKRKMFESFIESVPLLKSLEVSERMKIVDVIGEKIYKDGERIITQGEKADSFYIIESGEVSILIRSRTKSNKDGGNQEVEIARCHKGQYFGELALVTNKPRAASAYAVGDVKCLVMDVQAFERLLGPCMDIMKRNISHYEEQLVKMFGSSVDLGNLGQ
Sequence of UniProt Q6GMV3 (Q6GMV3 whole entry, looked up): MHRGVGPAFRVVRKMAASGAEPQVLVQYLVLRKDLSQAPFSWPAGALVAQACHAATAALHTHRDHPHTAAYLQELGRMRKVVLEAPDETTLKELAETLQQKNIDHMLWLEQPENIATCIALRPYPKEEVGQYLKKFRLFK

| Target | log2 fold change |
| --- | --- |
| PTTG1 (UniProt O95997) | -0.069 (inactive) |
| PEX16 isoform 2 (UniProt Q9Y5Y5) | -0.104 (inactive) |
| PCYT1B (UniProt Q9Y5K3) | 0.011 (inactive) |
| PSMD13 (UniProt Q9UNM6) | -0.021 (inactive) |
| PIP4P1 isoform 2 (UniProt Q86T03) | 0.003 (inactive) |
| PIP4K2A (UniProt P48426) | -0.068 (inactive) |
| PRIM1 (UniProt P49642) | 0.048 (inactive) |
| PRKAR2A (UniProt P13861) | 0.047 (inactive) |
| PLSCR1 (UniProt O15162) | -0.046 (inactive) |
| PHKG2 (UniProt P15735) | 0.031 (inactive) |
| POLR3D (UniProt P05423) | 0.043 (inactive) |
| PDE4DIP isoform 4 (UniProt Q5VU43) | 0.011 (inactive) |
| PLA2G15 (UniProt Q8NCC3) | -0.057 (inactive) |

Compound: CC(C)(O)CC(=O)NCCn1ccc2ncnc(Nc3ccc(Oc4cccc(C(F)(F)F)c4)c(Cl)c3)c21
Assay: as above
Method in brief: as §1

| Target | log2 fold change |
| --- | --- |
| PCLAF (UniProt Q15004) | 0.036 (inactive) |
| PTGFRN (UniProt Q9P2B2) | -0.026 (inactive) |
| PSMD7 (UniProt P51665) | 0.057 (inactive) |
| POTEI (UniProt P0CG38) | 0.015 (inactive) |
| POMP (UniProt Q9Y244) | -0.033 (inactive) |
| PRKACB isoform 2 (UniProt P22694) | -0.011 (inactive) |
| PPP2R5A (UniProt Q15172) | -0.16 (inactive) |
| PHKA2 (UniProt P46019) | -0.1 (inactive) |
| PCTP (UniProt Q9UKL6) | -0.091 (inactive) |
| PEX11B (UniProt O96011) | 0.008 (inactive) |
| PRKAR1B (UniProt P31321) | -0.013 (inactive) |
| PTPMT1 (UniProt Q8WUK0) | -0.083 (inactive) |
| POLD1 (UniProt P28340) | -0.085 (inactive) |
| PSMD9 (UniProt O00233) | 0.003 (inactive) |
| QRICH1 (UniProt Q2TAL8) | -0.237 (inactive) |
| PNPLA8 (UniProt Q9NP80) | -0.071 (inactive) |
| POLA1 (UniProt P09884) | -0.066 (inactive) |
| PSMD1 (UniProt Q99460) | 0.009 (inactive) |

| Target | log2 fold change |
| --- | --- |
| PHKA1 (UniProt P46020) | -0.161 (inactive) |
| PPP2R5C isoform 5 (UniProt Q13362) | -0.072 (inactive) |
| PTRHD1 (UniProt Q6GMV3) | -0.022 (inactive) |
| PSMC5 (UniProt P62195) | 0.024 (inactive) |
| PDLIM7 (UniProt Q9NR12) | -0.035 (inactive) |
| PTTG1 (UniProt O95997) | -0.03 (inactive) |
| PEX16 isoform 2 (UniProt Q9Y5Y5) | -0.067 (inactive) |
| PCYT1B (UniProt Q9Y5K3) | 0.001 (inactive) |
| PSMD13 (UniProt Q9UNM6) | 0 (inactive) |
| PIP4P1 isoform 2 (UniProt Q86T03) | -0.004 (inactive) |
| PIP4K2A (UniProt P48426) | -0.108 (inactive) |
| PRIM1 (UniProt P49642) | -0.079 (inactive) |
| PRKAR2A (UniProt P13861) | -0.036 (inactive) |
| PLSCR1 (UniProt O15162) | 0.047 (inactive) |
| PHKG2 (UniProt P15735) | -0.121 (inactive) |
| POLR3D (UniProt P05423) | -0.1 (inactive) |
| PDE4DIP isoform 4 (UniProt Q5VU43) | -0.08 (inactive) |
| PLA2G15 (UniProt Q8NCC3) | -0.004 (inactive) |
